According to PubChem BioAssay (NCI):
About 83,000 compounds went through this panel and 20% of them were active in at least one assay; those are over-represented in the sample as a whole.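 For each line, cells grew in 96-well plates with the test compound present at a single concentration for 48 hours.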 Calls of active or inactive are those of the source. How the source made its calls: active means growth percent below 10; inactive means the rest.

Columns and labels:
Assay in all cases: NCI-60 one-dose screen, 48 h (100 = growth as untreated, 0 = no growth, -100 = all killed)
Details in all cases: 10 µM unless noted
NCI-H23 lung = test system: NCI-H23 lung
NCI-H226 lung = test system: NCI-H226 lung
NCI-H322M lung = test system: NCI-H322M lung
HOP-62 NSCLC = test system: HOP-62 NSCLC
NCI-H460 lung = test system: NCI-H460 lung
HOP-92 NSCLC = test system: HOP-92 NSCLC
NCI-H522 lung = test system: NCI-H522 lung
A549/ATCC NSCLC = test system: A549/ATCC NSCLC
786-0 renal = test system: 786-0 renal
COLO 205 colon = test system: COLO 205 colon

Measured: growth

CCCCOc1nc2ccccc2cc1C1CNC(=O)c2ccccc2N1 (stereo not given)
inactive: NCI-H23 lung 23.8% | NCI-H322M lung 47.2% | HOP-62 NSCLC 23% | HOP-92 NSCLC 48.9% | A549/ATCC NSCLC 19.9% | 786-0 renal 26.2%
active: NCI-H226 lung 0.702% | NCI-H460 lung 6.89% | NCI-H522 lung -13.6% | COLO 205 colon 9.84%

COc1ccc2c(c1)CCCN2c1c2ccccc2nc2ccccc12
active: NCI-H460 lung 6.18% | NCI-H522 lung -0.944% | COLO 205 colon -16.8%
inactive: NCI-H23 lung 15.8% | NCI-H226 lung 12.6% | NCI-H322M lung 45.9% | HOP-62 NSCLC 33.2% | HOP-92 NSCLC 12.4% | A549/ATCC NSCLC 18.5% | 786-0 renal 28.9%

O=C(O)c1ccc2c(c1)CCC2
inactive: NCI-H23 lung 108% | NCI-H226 lung 104% | NCI-H322M lung 106% | HOP-62 NSCLC 114% | NCI-H460 lung 115% | HOP-92 NSCLC 117% | NCI-H522 lung 104% | A549/ATCC NSCLC 104% | 786-0 renal 105% | COLO 205 colon 104%

CC/C=C\C[C@H](O)C/C=C1/C(=O)C=C[C@@H]1C/C=C\CCCC(=O)OC
inactive: NCI-H322M lung 29.3%
active: NCI-H23 lung -7.41% | NCI-H226 lung -34.5% | HOP-62 NSCLC -32% | NCI-H460 lung -46.3% | HOP-92 NSCLC -20.5% | NCI-H522 lung -69.6% | A549/ATCC NSCLC -21.4% | 786-0 renal -49.6% | COLO 205 colon -52.1%

COc1cc(/C=C/C(=O)c2ccc(Nc3nc(Nc4ccc(F)cc4)nc(Nc4ccc(Cl)cc4)n3)cc2)cc(OC)c1OC
inactive: NCI-H23 lung 26.3% | NCI-H226 lung 61.1% | NCI-H322M lung 99.6% | HOP-62 NSCLC 82.1% | NCI-H460 lung 55.1% | HOP-92 NSCLC 38% | NCI-H522 lung 62.2% | A549/ATCC NSCLC 53.1% | 786-0 renal 66.4% | COLO 205 colon 78.5%

COc1ccc(/C=C/c2c(C(=O)/C=C/c3cccs3)c(C)nc3ccccc23)cc1
inactive: NCI-H23 lung 67.3% | NCI-H226 lung 76% | NCI-H322M lung 89.7% | HOP-62 NSCLC 93.2% | NCI-H460 lung 83.6% | HOP-92 NSCLC 42.7% | NCI-H522 lung 62.6% | A549/ATCC NSCLC 92.5% | 786-0 renal 90.6% | COLO 205 colon 78.4%

CNC(=O)c1cc(Oc2cccc3nc(Nc4ccc(F)c(Cl)c4)ccc23)ccn1
inactive: NCI-H23 lung 70% | NCI-H226 lung 46.9% | NCI-H322M lung 76.6% | HOP-62 NSCLC 50.5% | NCI-H460 lung 62.5% | HOP-92 NSCLC 77.9% | NCI-H522 lung 40% | A549/ATCC NSCLC 42.1% | 786-0 renal 42.6% | COLO 205 colon 43.7%
